Measured values taken from the supplement of paper PMC8728848.
The entries come from a sample that favours the strongest signals as a whole.

Experiments:
Test in all cases: glycan array binding signal (z-score within array); higher = stronger binding
Conditions in all cases: glycan notation: IUPAC condensed, linker removed
[1] = molecular target: Fuc(a1-2)Gal(b1-4)GlcNAc(b1-3)Gal(b1-4)GlcNAc
In short: (§1)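 From the Consortium for Functional Glycomics database, 3228 arrays were curated, keeping only those whose protein sequence was available. Binding is given as a within-array Z-score averaged across arrays sharing a protein sequence and across linkers. Negative Z-scores can be read as non-binding.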

[2] = molecular target: Fuc(a1-2)Gal(b1-4)GlcNAc(b1-6)GalNAc
In short: as §1

[3] = molecular target: Fuc(a1-2)[GalNAc(a1-3)]Gal
In short: as §1

[4] = molecular target: Fuc(a1-2)[GalNAc(a1-3)]Gal(b1-3)GalNAc(b1-3)Gal(a1-4)Gal(b1-4)Glc
In short: as §1

[5] = molecular target: Fuc(a1-2)[GalNAc(a1-3)]Gal(b1-4)[Fuc(a1-3)]GlcNAc
In short: as §1

[6] = molecular target: Fuc(a1-3)[Gal3S(b1-4)]GlcNAc6S
In short: as §1

[7] = molecular target: Gal(a1-3)Gal(b1-4)GlcNAc(b1-6)GalNAc
In short: as §1

[8] = molecular target: Gal(a1-3)[Gal(a1-4)]Gal(b1-4)GlcNAc
In short: as §1

[9] = molecular target: Gal(b1-3)GlcNAc(a1-3)Gal(b1-4)GlcNAc
In short: as §1

[10] = molecular target: Gal(b1-3)GlcNAc(b1-2)Man(a1-3)[Gal(b1-3)GlcNAc(b1-2)Man(a1-6)]Man(b1-4)GlcNAc(b1-4)GlcNAc
In short: as §1

[11] = molecular target: Gal(b1-3)GlcNAc(b1-2)Man(a1-3)[GlcNAc(b1-4)][Gal(b1-3)GlcNAc(b1-2)Man(a1-6)]Man(b1-4)GlcNAc(b1-4)GlcNAc
In short: as §1

[12] = molecular target: Gal(b1-3)[GlcNAc(b1-6)]GalNAc
In short: as §1

Gal(b1-4)GlcNAc(b1-2)Man = molecular target: Gal(b1-4)GlcNAc(b1-2)Man
In short: as §1

[13] = molecular target: Gal(b1-4)GlcNAc(b1-2)Man(a1-3)Man(b1-4)GlcNAc(b1-4)GlcNAc
In short: as §1

[14] = molecular target: Gal(b1-4)GlcNAc(b1-2)Man(a1-3)[Man(a1-6)]Man(b1-4)GlcNAc(b1-4)GlcNAc
In short: as §1

[15] = molecular target: Gal(b1-4)GlcNAc(b1-3)Gal(b1-4)GlcNAc(b1-2)[Gal(b1-4)GlcNAc(b1-3)Gal(b1-4)GlcNAc(b1-6)]Man(a1-6)[Gal(b1-4)GlcNAc(b1-3)Gal(b1-4)GlcNAc(b1-2)Man(a1-3)]Man(b1-4)GlcNAc(b1-4)GlcNAc
In short: as §1

[16] = molecular target: Gal(b1-4)GlcNAc(b1-3)Gal(b1-4)GlcNAc(b1-3)Gal(b1-4)GlcNAc(b1-3)Gal(b1-4)GlcNAc(b1-3)Gal(b1-4)GlcNAc(b1-2)Man(a1-3)[Gal(b1-4)GlcNAc(b1-3)Gal(b1-4)GlcNAc(b1-3)Gal(b1-4)GlcNAc(b1-3)Gal(b1-4)GlcNAc(b1-3)Gal(b1-4)GlcNAc(b1-2)Man(a1-6)]Man(b1-4)GlcNAc(b1-4)GlcNAc
In short: as §1

[17] = molecular target: Gal(b1-4)GlcNAc(b1-3)Gal(b1-4)GlcNAc(b1-3)Gal(b1-4)GlcNAc(b1-3)Gal(b1-4)GlcNAc(b1-3)Gal(b1-4)GlcNAc(b1-2)[Gal(b1-4)GlcNAc(b1-3)Gal(b1-4)GlcNAc(b1-3)Gal(b1-4)GlcNAc(b1-3)Gal(b1-4)GlcNAc(b1-3)Gal(b1-4)GlcNAc(b1-6)]Man(a1-6)[Gal(b1-4)GlcNAc(b1-3)Gal(b1-4)GlcNAc(b1-3)Gal(b1-4)GlcNAc(b1-3)Gal(b1-4)GlcNAc(b1-3)Gal(b1-4)GlcNAc(b1-2)Man(a1-3)]Man(b1-4)GlcNAc(b1-4)[Fuc(a1-6)]GlcNAc
In short: as §1

[18] = molecular target: Gal(b1-4)GlcNAc(b1-6)GalNAc
In short: as §1

Gal3S(b1-4)Glc = molecular target: Gal3S(b1-4)Glc
In short: as §1

Gal3S6S(b1-4)GlcNAc = molecular target: Gal3S6S(b1-4)GlcNAc
In short: as §1

Gal6S(b1-4)GlcNAc6S = molecular target: Gal6S(b1-4)GlcNAc6S
In short: as §1

GalNAc(a1-3)GalNAc = molecular target: GalNAc(a1-3)GalNAc
In short: as §1

Glc(a1-6)Glc(a1-6)Glc = molecular target: Glc(a1-6)Glc(a1-6)Glc
In short: as §1

[19] = molecular target: GlcNAc(b1-2)Gal(b1-3)GalNAc
In short: as §1

[20] = molecular target: GlcNAc(b1-2)Man(a1-3)[GlcNAc(b1-2)Man(a1-6)]Man(b1-4)GlcNAc(b1-4)[Fuc(a1-6)]GlcNAc
In short: as §1

[21] = molecular target: GlcNAc(b1-2)[GlcNAc(b1-4)]Man(a1-3)[GlcNAc(b1-4)][GlcNAc(b1-2)Man(a1-6)]Man(b1-4)GlcNAc(b1-4)GlcNAc
In short: as §1

[22] = molecular target: GlcNAc(b1-3)Gal(b1-4)GlcNAc(b1-2)[GlcNAc(b1-3)Gal(b1-4)GlcNAc(b1-6)]Man(a1-6)[GlcNAc(b1-3)Gal(b1-4)GlcNAc(b1-2)Man(a1-3)]Man(b1-4)GlcNAc(b1-4)GlcNAc
In short: as §1

[23] = molecular target: GlcNAc(b1-3)Gal(b1-4)GlcNAc(b1-3)Gal(b1-4)GlcNAc(b1-2)[GlcNAc(b1-3)Gal(b1-4)GlcNAc(b1-3)Gal(b1-4)GlcNAc(b1-6)]Man(a1-6)[GlcNAc(b1-3)Gal(b1-4)GlcNAc(b1-3)Gal(b1-4)GlcNAc(b1-2)Man(a1-3)]Man(b1-4)GlcNAc(b1-4)[Fuc(a1-6)]GlcNAc
In short: as §1

[24] = molecular target: GlcNAc(b1-3)Gal(b1-4)GlcNAc(b1-6)[Gal(b1-3)]GalNAc
In short: as §1

[25] = molecular target: GlcNAc(b1-4)GlcNAc(b1-4)GlcNAc
In short: as §1

[26] = molecular target: Man(a1-2)Man(a1-3)[Man(a1-2)Man(a1-6)]Man(a1-6)[Man(a1-2)Man(a1-2)Man(a1-3)]Man(b1-4)GlcNAc(b1-4)GlcNAc
In short: as §1

Man(a1-6)Man = molecular target: Man(a1-6)Man
In short: as §1

[27] = molecular target: Neu5Ac(a2-3)Gal(b1-3)]Neu5Ac(a2-3)Gal(b1-4)]GlcNAc
In short: as §1

[28] = molecular target: Neu5Ac(a2-3)Gal(b1-4)GlcNAc(b1-2)Man
In short: as §1

[29] = molecular target: Neu5Ac(a2-3)Gal(b1-4)GlcNAc(b1-3)Gal(b1-4)GlcNAc(b1-6)[Gal(b1-3)]GalNAc
In short: as §1

[30] = molecular target: Neu5Ac(a2-3)Gal(b1-4)GlcNAc(b1-6)GalNAc
In short: as §1

[31] = molecular target: Neu5Ac(a2-3)Gal(b1-4)GlcNAc(b1-6)[Gal(b1-3)]GalNAc
In short: as §1

[32] = molecular target: Neu5Ac(a2-3)Gal(b1-4)GlcNAc6S
In short: as §1

[33] = molecular target: Neu5Ac(a2-3)Gal(b1-4)[Fuc(a1-3)]GlcNAc(b1-3)Gal(b1-4)GlcNAc
In short: as §1

[34] = molecular target: Neu5Ac(a2-3)Gal(b1-4)[Fuc(a1-3)]GlcNAc6S
In short: as §1

Neu5Ac(a2-3)GalNAc = molecular target: Neu5Ac(a2-3)GalNAc
In short: as §1

[35] = molecular target: Neu5Ac(a2-3)GalNAc(b1-4)GlcNAc
In short: as §1

[36] = molecular target: Neu5Ac(a2-6)Gal(b1-4)GlcNAc(b1-2)Man(a1-3)Man(b1-4)GlcNAc(b1-4)GlcNAc
In short: as §1

[37] = molecular target: Neu5Ac(a2-6)Gal(b1-4)GlcNAc(b1-3)Gal(b1-3)GlcNAc
In short: as §1

[38] = molecular target: Neu5Ac(a2-6)Gal(b1-4)GlcNAc(b1-3)Gal(b1-4)[Fuc(a1-3)]GlcNAc(b1-3)Gal(b1-4)[Fuc(a1-3)]GlcNAc
In short: as §1

[39] = molecular target: Neu5Ac(a2-6)Gal(b1-4)GlcNAc(b1-3)[Neu5Ac(a2-6)Gal(b1-4)GlcNAc(b1-6)]GalNAc
In short: as §1

[40] = molecular target: Neu5Ac(a2-6)Gal(b1-4)GlcNAc(b1-6)[Gal(b1-3)GlcNAc(b1-3)]Gal(b1-4)Glc
In short: as §1

[41] = molecular target: Neu5Ac(a2-8)Neu5Ac(a2-8)Neu5Ac
In short: as §1

Neu5Ac(b2-6)GalNAc = molecular target: Neu5Ac(b2-6)GalNAc
In short: as §1

[42] = molecular target: Neu5Gc(a2-3)Gal(b1-4)GlcNAc(b1-3)Gal(b1-4)GlcNAc(b1-2)Man(a1-3)[Neu5Gc(a2-3)Gal(b1-4)GlcNAc(b1-3)Gal(b1-4)GlcNAc(b1-2)Man(a1-6)]Man(b1-4)GlcNAc(b1-4)GlcNAc
In short: as §1

[43] = molecular target: Neu5Gc(b2-6)Gal(b1-4)GlcNAc
In short: as §1

B1: EULS2 M4 (Oryza sativa) (protein)
chain: MVYCRANPNYAMTARNGAVVLAPANPKDEYQHWIKDMRWSTSIKDEEGYPAFALVNKATGQAIKHSLGQSHPVRLVPYNPEVMDESVLWTESRDVGNGFRCIRMVNNIYLNFDAFHGDKYHGGVRDGTDIVLWKWCEGDSLRWKIQPYYILEQKLISEEDLNSAVDHHHHHH
glycan array binding signal (z-score) [1]: -0.01
glycan array binding signal (z-score) [2]: -0.469
glycan array binding signal (z-score) [3]: -0.348
glycan array binding signal (z-score) [4]: -0.473
glycan array binding signal (z-score) [5]: -0.416
glycan array binding signal (z-score) [6]: -0.356
glycan array binding signal (z-score) [7]: 0.31
glycan array binding signal (z-score) [8]: 7
glycan array binding signal (z-score) [9]: -0.21
glycan array binding signal (z-score) [10]: -0.259
glycan array binding signal (z-score) [11]: 4.91
glycan array binding signal (z-score) [12]: -0.511
glycan array binding signal (z-score) (Gal(b1-4)GlcNAc(b1-2)Man): -0.202
glycan array binding signal (z-score) [13]: 2.57
glycan array binding signal (z-score) [14]: 7.18
glycan array binding signal (z-score) [15]: 6.97
glycan array binding signal (z-score) [16]: -0.273
glycan array binding signal (z-score) [17]: 4.92
glycan array binding signal (z-score) [18]: -0.124
glycan array binding signal (z-score) (Gal3S(b1-4)Glc): 0.203
glycan array binding signal (z-score) (Gal3S6S(b1-4)GlcNAc): -0.485
glycan array binding signal (z-score) (Gal6S(b1-4)GlcNAc6S): -0.349
glycan array binding signal (z-score) (GalNAc(a1-3)GalNAc): -0.218
glycan array binding signal (z-score) (Glc(a1-6)Glc(a1-6)Glc): 0.287
glycan array binding signal (z-score) [19]: -0.527
glycan array binding signal (z-score) [20]: -0.215
glycan array binding signal (z-score) [21]: -0.288
glycan array binding signal (z-score) [22]: 0.417
glycan array binding signal (z-score) [23]: -0.364
glycan array binding signal (z-score) [24]: -0.431
glycan array binding signal (z-score) [25]: -0.101
glycan array binding signal (z-score) [26]: -0.4
glycan array binding signal (z-score) (Man(a1-6)Man): 0.713
glycan array binding signal (z-score) [27]: -0.232
glycan array binding signal (z-score) [28]: 7.63
glycan array binding signal (z-score) [29]: -0.233
glycan array binding signal (z-score) [30]: -0.226
glycan array binding signal (z-score) [31]: -1.27
glycan array binding signal (z-score) [32]: 4.39
glycan array binding signal (z-score) [33]: 0.35
glycan array binding signal (z-score) [34]: -0.364
glycan array binding signal (z-score) (Neu5Ac(a2-3)GalNAc): 0.083
glycan array binding signal (z-score) [35]: 0.042
glycan array binding signal (z-score) [36]: -0.572
glycan array binding signal (z-score) [37]: 2.81
glycan array binding signal (z-score) [38]: 4.01
glycan array binding signal (z-score) [39]: 7.46
glycan array binding signal (z-score) [40]: -0.428
glycan array binding signal (z-score) [41]: -0.325
glycan array binding signal (z-score) (Neu5Ac(b2-6)GalNAc): 0.656
glycan array binding signal (z-score) [42]: -0.344
glycan array binding signal (z-score) [43]: -0.504
